# Inconclusive results are not listed. Activity calls are given as the source filed them. How the source made its calls, unless noted: active means hit-call score of the fitted dose curve at least 0.9, where 1 is the maximum; inconclusive means response in the unintended direction; inactive means score below 0.9.
# How the values were obtained:
# [1] = read-out: ABC Transporter (ABCB1), ABCB1 (gene 5243); test: CLD_ABCB1_6hr: CellzDirect (CLD) Gene Expression Assay for ABC Transporter (ABCB1) at 6 hours (AID 2283659);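 further: hits raise ABCB1 transcript above the DMSO vehicle baseline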
# Summary of the method: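 Primary human hepatocytes (two donor preparations) dosed daily for two days with chemicals at multiple concentrations, 0.2% DMSO vehicle; harvested 6 h post-dose. ABCB1 mRNA induction quantified by qNPA chemiluminescence; gain-of-signal fitted versus DMSO.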
# [2] = read-out: Broad substrate specificity ATP-binding cassette transporter ABCG2 (Homo sapiens) (UniProt Q9UNQ0); test: CLD_ABCG2_6hr: CellzDirect (CLD) Gene Expression Assay for ABC Transporter (ABCG2) at 6 hours (AID 2283660)
# Summary of the method: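 Primary human hepatocytes dosed daily with chemicals at multiple concentrations (0.2% DMSO vehicle), harvested 6 h after dosing. ABCG2 mRNA induction read by quantitative nuclease protection assay (qNPA) chemiluminescence; gain of signal fitted against DMSO baseline.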
# [3] = read-out: xenobiotic metabolism (CYP1A1), CYP1A1 (gene 1543); test: CLD_CYP1A1_6hr: CellzDirect (CLD) Gene Expression Assay for xenobiotic metabolism (CYP1A1) at 6 hours (AID 2283661);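 on AC50: potency for transcript induction above DMSO vehicle baseline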
# Summary of the method: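 Primary human hepatocytes from two donors, compound versus 0.2% DMSO vehicle. CYP1A1 mRNA measured 6 h after dosing by quantitative nuclease protection assay with chemiluminescent read-out; induction fitted relative to DMSO, cytotoxicity flagged by microscopy.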
# [4] = system: Thyroperoxidase (TPO), gene 54314; test: CCTE_Simmons_AUR_rTPO: CCTE's Amplex UltraRed Assay for Thyroperoxidase (TPO) Inhibition, Simmons Lab (AID 2283662);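 on AC50: potency for loss of signal meaning inhibition of peroxidase activity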
# Summary of the method: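 Rat thyroid microsomes (5 ug protein) with 25 uM Amplex UltraRed and 300 uM H2O2 in 200 mM phosphate buffer, 30 min at 37C in dark; fluorescence 544/590 nm. Eight concentrations, 5 nM–87.5 uM final, 0.5% DMSO, triplicate biological replicates.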
# [5] = read-out: xenobiotic metabolism (CYP1A2), CYP1A2 (gene 1544); test: CLD_CYP1A2_6hr: CellzDirect (CLD) Gene Expression Assay for xenobiotic metabolism (CYP1A2) at 6 hours (AID 2283663);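 on AC50: potency is for induction meaning a rise in mRNA above DMSO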
# Summary of the method: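 Primary human hepatocytes from two donor preparations, dosed daily with multiple concentrations in 0.2% DMSO and harvested at 6 h. CYP1A2 mRNA induction measured by chemiluminescent qNPA, gain of signal fitted against DMSO; cytotoxicity flagged morphologically.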
# [6] = CCTE_Simmons_CellTiterGLO_HEK293T: Viability Assessment in CCTE's Assays for Thyroperoxidase (TPO) Inhibition, Simmons Lab (AID 2283665);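 on AC50: cells exposed to compound for 24 h before readout; actives reduce ATP signal below DMSO vehicle meaning cytotoxicity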
# Summary of the method: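 Cytotoxicity counter-screen: human HEK293T cells in low-serum (1% FBS) medium receive test chemical, 5 nM to 87.5 uM final, for 24 h; ATP is quantified by luciferase luminescence.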
# [7] = read-out: alkyl and aryl transferase (GSTA2), GSTA2 (gene 2939); test: CLD_GSTA2_6hr: CellzDirect (CLD) Gene Expression Assay for alkyl and aryl transferase (GSTA2) at 6 hours (AID 2283666)
# Summary of the method: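 Primary human hepatocytes from two donor preparations were dosed daily with fresh compound at multiple concentrations, 0.2% DMSO vehicle. GSTA2 mRNA was measured at 6 hours by qNPA chemiluminescence; induction fitted relative to DMSO, with cytotoxicity flagged morphologically.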
# [8] = Tanguay_ZF_120hpf_TR_legacy: (Legacy) Oregon State University Tanguay Lab 120 Hour Post-fertilization zebrafish Assay for Touch Response (AID 2283667)
# Summary of the method: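 5D WT embryos; static exposure to 120 hpf, 28C, sealed/dark; DMSO 0.64% v/v final. TR scored present/absent; dead embryos excluded. Pos ctrl 5uM trimethyltin chloride.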
# [9] = read-out: solute carrier (SLC10A1), SLC10A1 (gene 6554); test: LTEA_HepaRG_SLC10A1: Life Technologies and Expression Analysis (LTEA) Assay for solute carrier (SLC10A1) using HepaRG (AID 2283657; active means hit-call score of the fitted dose curve at least 0.9, where 1 is the maximum; inactive means score below 0.9); conditions: mRNA level, 48 h; actives raise or lower the signal
# Summary of the method: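 Transcript levels were measured by qRT-PCR after human HepaRG cells received test chemical for 48 hours, up to 100 uM in half-log dilutions. Values come from bidirectional concentration-response fitting relative to 0.5% DMSO vehicle.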
# [10] = read-out: matrix metalloproteinase-1 (MMP1), MMP1 (gene 4312); test: LTEA_HepaRG_MMP1: Life Technologies and Expression Analysis (LTEA) Assay for matrix metalloproteinase-1 (MMP1) using HepaRG (AID 2283658; active means hit-call score of the fitted dose curve at least 0.9, where 1 is the maximum; inactive means score below 0.9); conditions: mRNA level, 48 h; actives raise or lower the signal
# Summary of the method: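 In this screen, human liver HepaRG cultures receive each chemical in duplicate for 48 h (top 100 uM, 0.5% DMSO). MMP1 expression is then quantified by TaqMan qRT-PCR with ACTB/GAPDH/POLR2A normalization.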
# Sequence of Broad substrate specificity ATP-binding cassette transporter ABCG2 (Homo sapiens) (Q9UNQ0 whole entry, looked up): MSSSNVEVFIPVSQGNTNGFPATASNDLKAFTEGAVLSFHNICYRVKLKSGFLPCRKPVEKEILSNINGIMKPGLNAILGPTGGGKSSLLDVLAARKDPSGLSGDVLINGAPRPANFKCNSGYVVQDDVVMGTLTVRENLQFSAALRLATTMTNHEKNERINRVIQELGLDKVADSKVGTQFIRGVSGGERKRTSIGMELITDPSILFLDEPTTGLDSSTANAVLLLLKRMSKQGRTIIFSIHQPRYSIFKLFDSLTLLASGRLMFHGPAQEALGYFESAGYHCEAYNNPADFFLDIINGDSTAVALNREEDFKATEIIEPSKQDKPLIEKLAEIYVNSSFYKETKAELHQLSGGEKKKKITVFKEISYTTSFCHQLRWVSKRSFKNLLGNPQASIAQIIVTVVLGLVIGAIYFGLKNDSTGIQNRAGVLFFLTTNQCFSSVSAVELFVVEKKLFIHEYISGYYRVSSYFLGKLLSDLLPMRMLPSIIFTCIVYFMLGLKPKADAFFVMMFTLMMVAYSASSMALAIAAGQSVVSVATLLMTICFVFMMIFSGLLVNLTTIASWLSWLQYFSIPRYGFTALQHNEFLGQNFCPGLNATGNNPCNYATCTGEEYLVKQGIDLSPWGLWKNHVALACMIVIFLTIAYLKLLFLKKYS
smiles,measurement,setting,value
CS(=O)(=O)c1ccc(C(=O)C2C(=O)CCCC2=O)c([N+](=O)[O-])c1,outcome,[1],inactive
same,outcome,[2],inactive
same,outcome,[3],inactive
same,AC50,[4],30.6 µM (active)
same,outcome,[5],inactive
same,outcome,[6],inactive
same,outcome,[7],inactive
same,outcome,[8],inactive
OC(c1ccc(Cl)cc1)(c1ccc(Cl)cc1)C(Cl)(Cl)Cl,outcome,[1],inactive
same,outcome,[2],inactive
same,outcome,[3],inactive
same,AC50,[4],43.8 µM (active)
same,outcome,[5],inactive
same,AC50,[6],6.74 µM (active)
same,outcome,[8],inactive
CCOP(=S)(OCC)Oc1nc(Cl)n(C(C)C)n1,AC50,[9],30.4 µM (active)
same,outcome,[10],inactive
same,outcome,[1],inactive
same,outcome,[2],inactive
same,AC50,[3],2.55 µM (active)
same,AC50,[4],31.2 µM (active)
same,AC50,[5],2.78 µM (active)
same,outcome,[6],inactive
same,outcome,[7],inactive
same,outcome,[8],inactive
CC(C)Nc1nc(Cl)nc(NC(C)C)n1,outcome,[1],inactive
same,outcome,[2],inactive
same,AC50,[3],4.73 µM (active)
same,AC50,[5],0.163 µM (active)
same,outcome,[8],inactive
Cc1nc(N(C)C)nc(OC(=O)N(C)C)c1C,outcome,[1],inactive
same,outcome,[2],inactive
same,AC50,[3],4.32 µM (active)
same,AC50,[5],3.8 µM (active)
same,outcome,[7],inactive
same,outcome,[8],inactive
CCN(CC)C(=O)C(C)Oc1cccc2ccccc12 (centres undefined),AC50,[3],3.97 µM (active)
same,AC50,[4],26.3 µM (active)
same,AC50,[5],4.15 µM (active)
same,AC50,[6],87.8 µM (active)
same,outcome,[8],inactive
N#Cc1c(Cl)cccc1Cl,outcome,[1],inactive
same,outcome,[7],inactive
same,outcome,[8],inactive
COC(=O)NC(=S)Nc1ccccc1NC(=S)NC(=O)OC,AC50,[3],5.11 µM (active)
same,AC50,[4],22.2 µM (active)
same,outcome,[5],inactive
same,outcome,[6],inactive
same,outcome,[8],inactive
Clc1nc(Cl)nc(Nc2ccccc2Cl)n1,outcome,[2],inactive
same,outcome,[3],inactive
same,AC50,[4],6.29 µM (active)
same,outcome,[5],inactive
same,AC50,[6],83.1 µM (active)
same,outcome,[8],inactive
COC(=O)N(C(=O)N1CO[C@@]2(C(=O)OC)Cc3cc(Cl)ccc3C2=N1)c1ccc(OC(F)(F)F)cc1,outcome,[1],inactive
same,AC50,[3],2.46 µM (active)
same,AC50,[5],0.449 µM (active)
same,outcome,[7],inactive
same,outcome,[8],inactive
O=P(O)(O)CCCl,outcome,[3],inactive
same,AC50,[4],18.2 µM (active)
same,outcome,[5],inactive
same,outcome,[6],inactive
same,outcome,[7],inactive
same,outcome,[8],inactive
COP(=S)(OC)Oc1ccc([N+](=O)[O-])c(C)c1,outcome,[1],inactive
same,AC50,[3],1.22 µM (active)
same,AC50,[4],5.57 µM (active)
same,AC50,[5],3.34 µM (active)
same,outcome,[6],inactive
same,outcome,[7],inactive
same,outcome,[8],inactive
CCNC(=O)NC(=O)C(C#N)=NOC,outcome,[3],inactive
same,AC50,[4],41.2 µM (active)
same,outcome,[5],inactive
same,outcome,[7],inactive
same,outcome,[8],inactive
CC(C)=CC1C(C(=O)OCc2coc(Cc3ccccc3)c2)C1(C)C (centres undefined),outcome,[1],inactive
same,outcome,[3],inactive
same,AC50,[4],26.8 µM (active)
same,AC50,[6],32.7 µM (active)
same,outcome,[8],inactive
CNC(=O)Oc1cccc2ccccc12,AC50,[3],4.68 µM (active)
same,AC50,[5],6.08 µM (active)
same,outcome,[8],inactive
CCCC(=NOCC)C1=C(O)CC(CC(C)SCC)CC1=O (centres undefined),outcome,[1],inactive
same,outcome,[2],inactive
same,outcome,[8],inactive
CCOC(=O)C(C)OC(=O)c1cc(Oc2ccc(C(F)(F)F)cc2Cl)ccc1[N+](=O)[O-] (centres undefined),outcome,[1],inactive
same,AC50,[3],4.58 µM (active)
same,AC50,[5],4.81 µM (active)
same,outcome,[8],inactive
Clc1cccc(C(Cl)(Cl)Cl)n1,outcome,[1],inactive
same,AC50,[3],20 µM (active)
same,outcome,[5],inactive
same,outcome,[7],inactive
CSC(=O)c1c(C(F)F)nc(C(F)(F)F)c(C(=O)SC)c1CC(C)C,AC50,[3],5.31 µM (active)
same,outcome,[5],inactive
same,outcome,[7],inactive
same,outcome,[8],inactive
CCSC(=O)N1CCCCCC1,outcome,[1],inactive
same,outcome,[3],inactive
CCCCOCN(C(=O)CCl)c1c(CC)cccc1CC,outcome,[2],inactive
same,AC50,[3],5.21 µM (active)
same,outcome,[5],inactive
same,outcome,[8],inactive
C=C(C)CN(CC)c1c([N+](=O)[O-])cc(C(F)(F)F)cc1[N+](=O)[O-],outcome,[1],inactive
same,outcome,[3],inactive
same,outcome,[5],inactive
same,outcome,[7],inactive
same,outcome,[8],inactive
CN/C(=N\[N+](=O)[O-])NCc1cnc(Cl)s1,outcome,[8],inactive
COc1cc(OC)nc(NC(=O)NS(=O)(=O)c2ncccc2OCC(F)(F)F)n1,outcome,[5],inactive
same,outcome,[8],inactive
CCNP(=S)(OC)O/C(C)=C/C(=O)OC(C)C (centres undefined),outcome,[1],inactive
same,AC50,[3],3.37 µM (active)
same,outcome,[4],inactive
same,AC50,[5],3.56 µM (active)
same,outcome,[7],inactive
same,outcome,[8],inactive
Cc1cc(C)nc(Nc2ccccc2)n1,AC50,[3],3.97 µM (active)
same,AC50,[5],3.97 µM (active)
same,outcome,[8],inactive
O=C(O)c1c(Cl)ccc2cc(Cl)cnc12,outcome,[1],inactive
same,outcome,[3],inactive
same,outcome,[5],inactive
same,outcome,[8],inactive
CO/N=C(/C1=NOCCO1)c1ccccc1Oc1ncnc(Oc2ccccc2Cl)c1F,outcome,[1],inactive
same,outcome,[2],inactive
same,outcome,[7],inactive
same,outcome,[8],inactive
Nc1cnn(-c2ccccc2)c(=O)c1Cl,outcome,[2],inactive
same,AC50,[3],5.67 µM (active)
same,AC50,[5],9.27 µM (active)
same,outcome,[8],inactive
CNC(=O)N(C)c1nnc(C(C)(C)C)s1,outcome,[1],inactive
same,AC50,[3],0.00579 µM (active)
same,outcome,[5],inactive
same,outcome,[7],inactive
same,outcome,[8],inactive
O=c1n(Cl)c(=O)n(Cl)c(=O)n1Cl,outcome,[2],inactive
same,AC50,[3],11.3 µM (active)
same,AC50,[4],22.5 µM (active)
same,AC50,[5],20 µM (active)
same,outcome,[6],inactive
same,outcome,[7],inactive
same,outcome,[8],inactive
COCC(=O)N(c1c(C)cccc1C)C(C)C(=O)OC (centres undefined),outcome,[1],inactive
same,AC50,[3],20 µM (active)
same,outcome,[5],inactive
same,outcome,[7],inactive
same,outcome,[8],inactive
CS(=O)(=O)c1cc(C(F)(F)F)ccc1C(=O)c1cnoc1C1CC1,outcome,[3],inactive
same,outcome,[5],inactive
same,outcome,[8],inactive
CC(C)N1C(=O)c2ccccc2NS1(=O)=O,outcome,[1],inactive
same,outcome,[3],inactive
same,outcome,[5],inactive
same,outcome,[7],inactive
same,outcome,[8],inactive
Cn1c(-c2ccccc2)cc(-c2ccccc2)[n+]1C,outcome,[1],inactive
same,outcome,[3],inactive
same,outcome,[5],inactive
same,outcome,[8],inactive
COC(=O)c1c(C(F)F)nc(C(F)(F)F)c(C2=NCCS2)c1CC(C)C,outcome,[1],inactive
same,AC50,[3],1.91 µM (active)
same,AC50,[5],0.665 µM (active)
same,outcome,[7],inactive
CCN(CC)c1nc(C)cc(OP(=S)(OC)OC)n1,AC50,[3],4.71 µM (active)
same,AC50,[4],19.1 µM (active)
same,AC50,[5],5.69 µM (active)
same,AC50,[6],53.8 µM (active)
same,outcome,[8],inactive
CC1(C)C(C(=O)OC(C#N)c2cccc(Oc3ccccc3)c2)C1(C)C (centres undefined),outcome,[1],inactive
same,outcome,[3],inactive
same,outcome,[5],inactive
same,outcome,[8],inactive
N#Cc1c[nH]cc1-c1cccc2c1OC(F)(F)O2,AC50,[3],0.9 µM (active)
same,AC50,[5],0.554 µM (active)
same,outcome,[8],inactive
COc1cc(Cl)c(OC)cc1Cl,outcome,[1],inactive
same,outcome,[2],inactive
same,outcome,[7],inactive
same,outcome,[8],inactive
O=C(Nc1ccccc1-c1ccc(Cl)cc1)c1cccnc1Cl,outcome,[1],inactive
same,AC50,[3],2.46 µM (active)
same,AC50,[5],2.34 µM (active)
same,outcome,[8],inactive

# From PubChem BioAssay (EPA / NIEHS)
